Experimental data: article PMC4336329 (PLoS ONE, 2015)
Screen size: about 310,000 compounds; about 14,000 (4.5%) showed an effect of 50% or more. Effects have a minus sign here. Many of the other results were omitted from the sample, so strong results are more common in it than they were.

molecular target: human ether-à-go-go-related gene (hERG) potassium channel (human, UniProt Q12809); test: primary screen, population patch clamp on CHO cells stably expressing hERG; higher = less effect of the substance
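Note: peak tail current of the secondary pulse compared with the same well before compound.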

Chain of human ether-à-go-go-related gene (hERG) potassium channel (Q12809 whole entry, looked up): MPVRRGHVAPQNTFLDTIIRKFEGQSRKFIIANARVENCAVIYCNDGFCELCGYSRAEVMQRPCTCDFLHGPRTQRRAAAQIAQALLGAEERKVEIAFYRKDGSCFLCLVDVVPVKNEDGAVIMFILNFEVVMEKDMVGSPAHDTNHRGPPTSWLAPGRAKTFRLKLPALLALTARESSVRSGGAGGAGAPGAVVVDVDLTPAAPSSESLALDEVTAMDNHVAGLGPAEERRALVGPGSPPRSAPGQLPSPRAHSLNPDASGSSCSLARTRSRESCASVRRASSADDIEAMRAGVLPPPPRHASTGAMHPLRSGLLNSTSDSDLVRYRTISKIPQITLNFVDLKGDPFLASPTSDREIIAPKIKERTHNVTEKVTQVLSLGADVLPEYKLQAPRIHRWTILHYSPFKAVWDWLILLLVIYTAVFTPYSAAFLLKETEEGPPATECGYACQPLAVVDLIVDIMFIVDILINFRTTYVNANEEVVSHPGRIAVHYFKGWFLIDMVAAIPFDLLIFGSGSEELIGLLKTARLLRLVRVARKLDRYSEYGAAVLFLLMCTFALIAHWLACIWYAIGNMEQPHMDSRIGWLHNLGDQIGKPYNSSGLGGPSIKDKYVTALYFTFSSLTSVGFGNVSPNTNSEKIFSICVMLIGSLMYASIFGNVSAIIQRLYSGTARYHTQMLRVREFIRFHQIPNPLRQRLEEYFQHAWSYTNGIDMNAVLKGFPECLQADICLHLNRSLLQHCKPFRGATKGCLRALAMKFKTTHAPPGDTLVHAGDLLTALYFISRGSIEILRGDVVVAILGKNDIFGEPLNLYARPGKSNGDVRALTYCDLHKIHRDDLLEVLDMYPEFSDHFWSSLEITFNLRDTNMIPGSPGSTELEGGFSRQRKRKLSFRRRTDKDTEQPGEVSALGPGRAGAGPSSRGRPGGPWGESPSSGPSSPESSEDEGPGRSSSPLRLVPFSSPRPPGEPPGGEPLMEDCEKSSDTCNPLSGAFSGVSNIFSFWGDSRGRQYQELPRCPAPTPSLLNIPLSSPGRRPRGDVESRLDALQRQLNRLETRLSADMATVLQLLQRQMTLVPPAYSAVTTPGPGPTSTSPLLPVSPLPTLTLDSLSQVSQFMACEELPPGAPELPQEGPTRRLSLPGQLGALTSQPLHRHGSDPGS

Compound | hERG current change (%, negative = inhibition) at 10uM [%]
c1coc(-c2nc3c4c5c(sc4ncn3n2)CCCC5)c1 | 10.6
Cc1cccc(C)c1-n1ncc(C(=O)NC2CCCC2)c1C1CCNCC1 | 18.9
O=C(NCc1ccccn1)c1cc(-c2ccncc2)nc2ccccc12 | -25.6
Cc1cccc(C(=O)NC(=S)N2CCN(c3ccc([N+](=O)[O-])cc3)CC2)c1 | -2.77
CC(C)CC(=O)Nc1ccccc1-c1nnn(CC(=O)N2CCc3ccccc3C2)n1 | -37.3
O=C(NCc1ccccc1Cl)C1CCN(S(=O)(=O)c2ccc(F)cc2)CC1 | -45.6
CCC1(c2ccc(F)cc2)NC(=O)N(CC(=O)N2c3ccccc3CC2C)C1=O (stereo not drawn) | -12.9
COc1cc(C(=O)Nc2ccc3c(c2)Cc2ccccc2-3)cc(OC)c1OC | 0.538
FC(F)(F)c1ccccc1NC(=S)N1CCN(c2ccccn2)CC1 | 5.12
COc1ccc(NC(=O)Cn2nnc(C(=O)Nc3ccc(F)c(Cl)c3)c2N)cc1 | 25.9
Cc1cccc(C)c1NC(=O)CCCSc1nnc(-c2ccc(Cl)cc2)n1-c1ccccc1 | -3.49
CN(C)CCN1C(=O)c2oc3ccc(F)cc3c(=O)c2C1c1ccncc1 (stereo not drawn) | -2
CCOC(=O)c1[nH]c2ccc(F)cc2c1NC(=O)CN1CCN(C/C=C/c2ccccc2)CC1 | -80.7
CCOc1ccccc1CNCCNC(=O)c1nonc1N.Cl | -13.5
CCN(Cc1ccccc1)C(=O)CN1C(=O)NC(CC)(c2ccc(F)cc2)C1=O (stereo not drawn) | -7.55
CCOC(=O)CN1C(=O)COc2ccc(Cl)cc21 | 19.2
O=C(Cn1c2c(c(=O)n3ncnc13)CCC2)N/N=C/c1cccs1 | 0.665
CCN(CC)C(=O)C(=O)c1cccn1-c1ccc(C#N)cc1 | -18.8
COc1ccc(NC(=S)Nc2ccc3cn[nH]c3c2)cc1 | -11.9
CC(=O)Nc1ccc(S(=O)(=O)NC2=C(N3CCN(C)CC3)C(=O)c3ccccc3C2=O)cc1 | -0.763
Cc1ccc(-c2cc(-c3ccc(C)cc3)[n+](-c3ccc(C(=O)O)cc3)c(-c3ccc(C)cc3)c2)cc1.[O-][Cl+3]([O-])([O-])[O-] | 26.5

Compound | hERG current change (%, negative = inhibition) at 10uM [%]
COC(=O)N1[C@H](C)C=C[C@]1(Cc1ccccc1)C(=O)NCCCNc1ncc(C(F)(F)F)cc1Cl | -10.5
O=C(C[n+]1ccc(C(=O)N/N=C/c2ccc(Cl)cc2Cl)cc1)c1ccccc1.[Br-] | -74.8
Cc1sc2ncnc(NCC(O)c3ccc([N+](=O)[O-])cc3)c2c1C (stereo not drawn) | -71.6
O=C(N/C(=C\c1cccc([N+](=O)[O-])c1)C(=O)N1CCOCC1)c1cccc(Br)c1 | -4.26
O=C(/C(Cl)=C/Nc1ccc(Br)cn1)C(F)(F)F | 12.7
Cc1ccc(-c2nc(CS(=O)CC(=O)NC3CC3)c(C)o2)cc1 (stereo not drawn) | 6.39
Cc1nn(Cc2cccc(F)c2)c(C)c1NC(=O)c1c([N+](=O)[O-])c(C)nn1C | -9.72
O=C(NC1CCN(Cc2ccccc2)CC1)c1c(Cl)cccc1Cl | -10.7
COc1cc(/C=N/NC(=O)c2ccccn2)ccc1OC(=O)c1ccc(Br)cc1 | 1.06
Cc1ccc(Oc2nnc(-c3ccc(C)cc3)c3ccccc23)cc1 | 2.75
O=C(c1ccccc1)c1ccc(C(=O)N2CCN(c3ccccc3Cl)CC2)cc1 | -13.3
O=C(O)CSc1c2c(nc3cc(C(=O)NCCN4CCOCC4)ccc13)CCC2 | -6.18
COC(=O)[C@H]1[C@H]2C[C@@H]3c4[nH]c5cc(OC)ccc5c4CCN3C[C@H]2C[C@@H](OC(=O)c2cc(OC)c(OC)c(OC)c2)[C@@H]1OC | -12.4
CCCCOc1ccc(C(=O)N/C(=C/C=C/c2ccccc2)C(=O)NCCCO)cc1 | -28.7
CC(=O)c1ccc(N2CCN(CC(=O)N(C3CC3)C3CCS(=O)(=O)C3)CC2)c(F)c1 (stereo not drawn) | -12
O=C(Nc1ccccc1N1CCN(C(=O)c2ccc(Cl)cc2)CC1)c1ccc(Br)cc1 | -41.5
CC1CCN(CCOCCSc2ccc(Cl)cc2)CC1.O=C(O)C(=O)O | -72.1
O=C(NCC1CCCO1)c1cc2c([nH]c3ccccc32)c(-c2cccc(Cl)c2)n1 (stereo not drawn) | -20.5
CC(C)OC(=O)/C(=C/c1ccc2c(c1)c1ccccc1n2C)NC(=O)c1ccccc1 | -1.72
O=C(O)C(=O)O.O=[N+]([O-])c1ccc(N2CCN(Cc3ccc([N+](=O)[O-])o3)CC2)cc1 | -71.1
COc1ccccc1N(C)C(=O)c1cc(S(=O)(=O)N2CCCC2)cn1C | -3.55

Compound | hERG current change (%, negative = inhibition) at 10uM [%]
CC1Cc2ccccc2N1C(=O)COC(=O)C1=COCCO1 (stereo not drawn) | -7.1
O=C(O)CSCC(=O)N1CCN(c2ccnc3cc(Cl)ccc23)CC1 | 9.15
CCn1ccnc1CN1CCc2c([nH]c3ccccc23)C1C1CCCCC1 (stereo not drawn) | -19.4
Cc1c(C(=O)Nc2nnc(C3CC3)s2)oc2c(Cl)cccc12 | 8.02
C/C(=N\Nc1cc(N2CCOCC2)nc(C)n1)c1cccc([N+](=O)[O-])c1 | -60.4
O=C(NCC1CCN(c2ccc(S(=O)(=O)N3CCOCC3)cc2)CC1)c1ccc(Cl)cc1 | -57.2
COc1ccc(CCNC(=O)C2CC3Cn4c(nc5cc(C)c(C)cc54)C3N2C)cc1 (stereo not drawn) | -31.4
CCCc1nnc(NC(=O)CCC(=O)N2CCN(CCOc3ccc(C)cc3)CC2)s1 | -51.2
CC(=O)N1CCN(c2ccc([N+](=O)[O-])cc2C=C2C(=O)NC(=O)NC2=O)CC1 | -56.6
CC(C)(C)c1ccc(-c2n[nH]c(=S)n2C2CCCC2)cc1 | 4.01
O=C(O)C1=CC[C@@H](c2ccc(Cl)cc2)N(S(=O)(=O)c2ccc(Cl)cc2)[C@H]1c1cccc(Cl)c1 | 25.9
CC1(OC(=O)CCc2ccccc2)C(=O)C=C2C=C(c3ccc(C#N)cc3)N(Cc3ccco3)C=C2C1=O (stereo not drawn) | -38.9
O=C(Nc1cc(C(F)(F)F)ccc1Cl)c1ccc(NC(=O)C(F)(F)F)cc1 | 0.159
O=C(CN1C(=O)NC2(CCCC2)C1=O)N1CCN(S(=O)(=O)c2ccccc2[N+](=O)[O-])CC1 | 7.61
O=C(Nc1ccccc1)Nc1ccncc1 | 6.4
COC(=O)c1[nH]c2ccc(Cl)cc2c1NC(=O)CCN1CCN(C2CCCCC2)CC1 | -80
Cc1ccc(S(=O)(=O)N2CCCCCC2)cc1C(=O)NCc1ccccn1 | -14.8
Cc1nn(-c2ccccc2)c(C)c1/C=C/C(=O)OCC(=O)Nc1ccc(S(N)(=O)=O)cc1 | 13.1
COc1ccc(NC(=S)NC(NC(=O)CF)C(Cl)(Cl)Cl)cc1[N+](=O)[O-] (stereo not drawn) | 15
CCCc1cc(=O)[nH]c(SCC(=O)N2CCN(c3ccc(F)cc3)CC2)n1 | -15.2
O=C(c1cc(COc2ccc(F)cc2Cl)on1)N1CCC(c2ccncc2)CC1 | -72.5

Compound | hERG current change (%, negative = inhibition) at 10uM [%]
O=C(N/N=C/c1ccncc1)c1ccc(COc2cccc3cccnc23)cc1 | -45.6
C=CCNC(=O)c1ccccc1NS(=O)(=O)c1ccc(SC)cc1 | -6.5
CCOC(=O)C1CCN(C(=O)c2ccc(Cl)c(S(=O)(=O)N3CCOCC3)c2)CC1 | -32.4
Cc1ccc(NC(=O)C/C(N)=N/OC(=O)Nc2ccc(C)c(Cl)c2)cc1 | 4.56
COc1cccc(C(=O)CSc2nc3ccccc3n2CC(=O)N(C(C)C)C(C)C)c1 | -5.36
Cc1ccc2[nH]c(=O)c(C(c3nnnn3CCc3ccccc3)N3CCOCC3)cc2c1 (stereo not drawn) | -10.5
CCCN1C2CCCC1CC(NC(=O)c1ccccc1)C2 (stereo not drawn) | -18.9
CCOc1ccc(NC(=O)CN(C)C(=O)c2cc(S(=O)(=O)N(C)C)ccc2N2CCCC2)cc1OCC | 6.11
CCN(CC)S(=O)(=O)c1ccc(N2CCCC2)c(NC(=O)c2ccccc2OC)c1 | -65.7
COCCn1c(SCC(=O)N2CCOCC2)nnc1-c1ccncc1 | -7.01
CC(=O)c1ccc(NC(=O)C2CCCC2)cc1 | 10.7
Cc1cc(NC(=O)CN2C(=O)CC(c3ccco3)Sc3ccccc32)no1 (stereo not drawn) | -61.8
CCCCc1cc(=O)oc2c(C)c(OCC(=O)N3CCCC3)ccc12 | -64.8
COc1ccc(-c2noc(CN(C)S(=O)(=O)c3ccc(Cl)cc3)n2)cc1OC | -9.85
CCN(CC)CCCNC(=O)c1cc2c(=O)n(CC)c3ccccc3c2s1 | -14.9
CC(C)(C)c1ccc(C(=O)N2CCN(Cc3ccccc3)CC2)cc1 | -3.08
O=C(CCS(=O)(=O)Cc1ccccc1)N1CCN(c2ccc([N+](=O)[O-])cc2)CC1 | -81.6
C=CCN1C(=O)/C(=C\c2cccc(OC(=O)c3ccco3)c2)SC1=S | 2.37
O=C(NC1CCN(C(=O)Nc2cccc(Cl)c2)CC1)c1ccccc1 | 1.02
Cl.N#C/C=C/N1CCN(Cc2ccc3c(c2)OCO3)CC1 | 1.29
CN1CCN(CC(=O)Nc2nc3ccccc3s2)CC1.O=CO | -5.53
